Assay results: PubChem BioAssay AID2685 (National Center for Advancing Translational Sciences (NCATS), 2010)
In all, about 320,000 compounds went through this assay and about 2,100 (0.66%) were called active. Roughly 53% stayed inconclusive and do not appear here. Calls follow the shape of the dose curve; as a rule, active = well fitted inhibition curve with a large enough effect in the signal ratio, with a control signal flat (not every such curve was filed as active); inconclusive = small, poorly fitted or top-dose-only effect, or effect the other way, or a change in a side signal; inactive = flat fitted curve, though single readings scatter; the % refers to the signal ratio. The full list was thinned out, with actives kept by preference.

Test: qHTS Assay for Lipid Storage Modulators in Drosophila S3 Cells;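 as to cell number change: cells counted by Cell Tracker Red CMTPX staining in the red channel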; as to lipid storage change, negative = inhibition: % is scaled to controls: 0 for no effect and ±100 for the full control effect
Settings: BODIPY lipid droplet fluorescence, 18-24 h, cells fed with added oleic acid; cell number change: measured here: cell count max response; series mostly up to 46.1 µM; lipid storage change, negative = inhibition: at the top concentration
Procedure, shortened: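 Laser-scanning cytometry quantifies lipid droplet accumulation (500–530 nm total intensity; droplet/cell object ratio) in oleic acid-fed (400 uM added) Drosophila S3 cells treated with a concentration series. 20 uM Triacsin C defined 100% inhibition.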
Potency is read from the fitted curve at half-maximal effect.

| SMILES | lipid storage change, negative = inhibition | cell number change | outcome | Potency |
| --- | --- | --- | --- | --- |
| CCN(CC)C(=O)Cn1cc(S(=O)(=O)Cc2cccc([N+](=O)[O-])c2)c2ccccc21 | 1.45% (inactive) | 0.298% |  |  |
| CCCCCCC(=O)Nc1nc(C)c(-c2csc(Nc3ccc(Cl)cc3)n2)s1 | -12% (inactive) |  |  |  |
| CCOC(=O)C1(Cc2ccc(Cl)cc2)CCN(C(=O)c2cc(C)nc(C)n2)CC1 | 0.881% (inactive) | -4.86% |  |  |
| COC(=O)C1Cc2c([nH]c3ccccc23)CN1C(C)=O (centres undefined) | 2.74% (inactive) | 2.42% |  |  |
| CCCC1(C(=O)OCC)NC(c2ccc(N(C)C)cc2)C2C(=O)N(c3ccc4c(c3)OCCO4)C(=O)C21 (centres undefined) | -5.4% (inactive) | 7.42% |  |  |
| O=P(c1ccccc1)(c1ccccc1)C(O)c1ccncc1 (centres undefined) | 15.5% (inactive) | 15.4% |  |  |
| CC(C)=C1SC(N2CCN(c3cccc(Cl)c3)CC2)=NC1=O | -7.9% (inactive) | 5.96% |  |  |
| CCOc1ccc(CCNC(=O)Cn2cccc2C(=O)c2ccccc2)cc1OCC |  | -22.9% |  | 16.4 µM (active) |
| CCCCNc1c(-c2ccc(-c3cccc(Cl)c3)cc2)nc2ccccn12 |  | 5.08% |  | 23.1 µM (active) |
| O=C(COC(=O)c1ccccc1Nc1ccccc1)NCc1ccccc1Cl |  | -4.27% | inactive |  |
| CC12CN3CC(C)(CN(C1)C3c1ccc(Cl)cc1)C2 (centres undefined) | -3.46% (inactive) | -7.54% |  |  |
| CCOc1cc(C(=O)NCC2CCCO2)cc(OCC)c1OCC (centres undefined) |  |  | inactive |  |
| CCOC(=O)c1ccccc1NC(=S)N1CCC(C)CC1 | 29.6% (inactive) | -4.08% |  |  |
| Cc1ccc(S(=O)(=O)c2cc3c(=O)n4cc(C)ccc4nc3n(CC3CCCO3)c2=N)cc1 (centres undefined) | 10.8% (inactive) | -5.73% |  |  |
| C=CCn1c(COc2cc(C)ccc2C(C)C)nnc1SCC(=O)c1c(N)n(C)c(=O)n(C)c1=O | 18.2% (inactive) | 25.2% |  |  |
| CSc1nnc(-c2ccncc2)n1CCCN1CCCC1=O |  | -16.4% |  | 0.731 µM (active) |
| NS(=O)(=O)c1ccc(CNC(=O)/C=C/c2ccccc2)cc1 | -14.1% (inactive) | 2.48% |  |  |
| Cn1nnc(NC(=O)c2ccccc2)n1 | -4.09% (inactive) | -11.2% |  |  |
| CN(C)CCOCCOc1ccccc1-c1ccccc1 | -6.88% (inactive) | -9.8% |  |  |
| O=C1C(=O)c2ccccc2C([O-])=C1[n+]1ccccc1 | -4.48% (inactive) | 19.4% |  |  |
| CCSc1nnc(NC(=O)Nc2cccc(C)c2)s1 | -12.7% (inactive) | 17% |  |  |
| O=c1[nH]ncc(N2CCN(Cc3ccccc3)CC2)c1Cl | 13.6% (inactive) | 12.7% |  |  |
| O=C(O)/C(=C\C(=O)c1ccccc1)Nc1ccccc1 | 19.7% (inactive) | 1.05% |  |  |
| Cc1ccc(Nc2ccccc2)nn1 | 5.52% (inactive) | 17% |  |  |
| COc1ccc(OC)c(NC(=O)CC(NCCC2=CCCCC2)C(=O)O)c1 (centres undefined) |  | 1.58% |  | 4.61 µM (active) |
| Cc1cccc(NC(=S)NN2CCN(C)CC2)c1C |  | 19.2% | inactive |  |
| Cc1c([N+](=O)[O-])c([N+](=O)[O-])nn1CC(=O)NCCc1ccccc1 | -10.5% (inactive) | 2.95% |  |  |
| Cc1nc2c(n1O)CCC/C2=N\O |  | -1.11% | inactive |  |
